# PubChem BioAssay AID588403 (Broad Institute, 2011)
# The source made the active and inactive calls.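 Rule for the calls: active = dose-dependent signal loss with a fitted half-maximal concentration at or below 35 µM; inconclusive = flat fit with 30 to 70% signal loss, or poor fit; inactive = the rest.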
# Test: compounds quenching DiI signal without cells – biochemical, powder samples, plate reader fluorescence, artefact control for SR-BI HDL uptake inhibitor project, dose response (AID 588403)
# Conditions: cell-free DiI-HDL fluorescence quenching counter-screen, 30 min; series mostly up to 35 µM
row,Structure (SMILES),outcome
1,CC(C(=O)NC1CCCC1)N(C(=O)Cn1nnc(-c2ccc(Cl)cc2)n1)C1CCCCC1 (stereo not given),inactive
2,CC(C(=O)NC1CCCC1)N(C(=O)Cn1nnc(-c2ccccc2Cl)n1)C1CCCCC1 (stereo not given),inactive
3,O=C(Nc1nc(-c2ccc3c(c2)CCN3)cs1)c1ccco1,inactive
4,O=C(Nc1nc(-c2ccc3c(c2)CCN3C(=O)C2CC2)cs1)c1ccco1,inactive
5,CS(=O)(=O)N1CCc2cc(-c3csc(NC(=O)c4ccco4)n3)ccc21,inactive
6,CCC(=O)N1CCc2cc(-c3csc(NC(=O)c4ccco4)n3)ccc21,inactive
7,CC(C(=O)NC1CCCC1)N(C(=O)Cn1nnc(-c2ccc(F)cc2)n1)C1CCCCC1 (stereo not given),inactive
8,COc1ccc(-c2nnn(CC(=O)N(CC(=O)NC3CCCC3)C3CCCCC3)n2)cc1OC,inactive
9,CC(C(=O)NC1CCCC1)N(C(=O)Cn1nnc(-c2ccccc2F)n1)C1CCCCC1 (stereo not given),inactive
10,CCC(=O)N1CCc2cc(-c3csc(NC(=O)c4cccc(OC)c4)n3)ccc21,inactive
11,O=C(CN(C(=O)Cn1nnc(-c2ccc3c(c2)OCO3)n1)C1CCCCC1)NC1CCCC1,inactive
12,CCC(=O)N1CCc2cc(-c3coc(NC(=O)c4ccco4)n3)ccc21,inactive
13,C[C@@H]1CN([C@H](C)CO)C(=O)c2cc(NC(=O)Cc3cn(C)c4ccccc34)ccc2O[C@H]1CN(C)S(=O)(=O)c1ccc(Cl)cc1,inactive
14,COc1ccc(-c2cc(CC(=O)N(C3CCCCC3)C(C)C(=O)NC3CCCC3)no2)cc1OC (stereo not given),inactive
15,CCC(=O)N1CCc2cc(-c3csc(NC(=O)c4cc(OC)cc(OC)c4)n3)ccc21,inactive
16,COC(=O)N1CCc2cc(-c3csc(NC(=O)c4ccco4)n3)ccc21,inactive
17,CC(C)C(=O)N1CCc2cc(-c3csc(NC(=O)c4ccco4)n3)ccc21,inactive
18,CCC(=O)N1CCc2cc(-c3cnc(NC(C)=O)[nH]3)ccc21,inactive
19,COc1cccc(-c2nnn(CC(=O)N(C3CCCCC3)C(C)C(=O)NC3CCCC3)n2)c1 (stereo not given),inactive
20,Cc1ccc(-c2nnn(CC(=O)N(C3CCCCC3)C(C)C(=O)NC3CCCC3)n2)cc1 (stereo not given),inactive
21,CCC(=O)N1CCc2cc(-c3coc(N)n3)ccc21,inactive
22,CCC(=O)N1CCc2cc(-c3csc(NC(=O)c4ccc(F)c(OC)c4)n3)ccc21,inactive
23,CCC(=O)N1CCc2cc(-c3cnc(NC(=O)c4ccco4)[nH]3)ccc21,inactive
24,CC(C(=O)NC1CCCC1)N(C(=O)Cn1nnc(-c2ccc3c(c2)OCO3)n1)C1CCCCC1 (stereo not given),inactive
25,COc1ccccc1-c1nnn(CC(=O)N(C2CCCCC2)C(C)C(=O)NC2CCCC2)n1 (stereo not given),inactive
26,CCCCCCC1CCC/C1=N\NC(N)=S (stereo not given),inactive
27,CCC(=O)N1CCc2cc(-c3csc(NC(=O)c4cccc(OC(F)(F)F)c4)n3)ccc21,inactive
28,COc1ccc(-c2nnn(CC(=O)N(C3CCCCC3)C(C)C(=O)NC3CCCC3)n2)cc1OC (stereo not given),inactive
29,CC(C(=O)NC1CCCC1)N(C(=O)Cn1nnc(-c2cccc(F)c2)n1)C1CCCCC1 (stereo not given),inactive
30,CCC(=O)N1CCc2cc(-c3csc(NC(=O)c4cccc(OC)n4)n3)ccc21,inactive
